The campaign covered roughly 31,000 sequences. About 1,400 (4.5%) were called active.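 Rule for the calls: active = median seed-adjusted z-score above 1 or below -1; inactive = the rest.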 The entries come from a sample that favours actives as a whole.

A short description of the assay: Novel Modifiers of Survival Motor Neuron (SMN) Protein: Gene Identification via Genome-wide siRNA Screen.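 Note: luminescence tracks full-length SMN protein made from the SMN2 reporter.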 The following applies: HEK293T SMN2-luciferase reporter, siRNA knockdown, 72 h; actives lie on both sides. The method, boiled down: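 Genome-wide siRNA screen (10418 genes, 3 siRNAs each, 1 pmol per well) by reverse transfection in HEK293T cells stably carrying an SMN2-luciferase reporter; luminescence after 72 hours, normalized to negative-control siRNA, log10-transformed, MAD-scored.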
In general terms: A reporter such as luciferase makes a cellular process visible.
With GCUUAUGGUUGAUCAGUUATT against RNF7, the median seed-adjusted z-score was -1.18 (active). Then GGUCCCUGUUGAGAAACGATT against TOP1, with 0.0303 (inactive); and CGAAUGUCACCAUAUAUAATT against IL1RL1, with -0.286 (inactive); and AAUUCCUCUUCAACAUGUATT against HOXD9, with -0.123 (inactive). Consider CGCUGGACUUCGUCAAGAATT against KCNC4, for which the median seed-adjusted z-score is -0.433 (inactive). Then CCAAUAUUCGACUUGCGUATT against XPO1, with 1.12 (active). CGUCAAAUUUUUGCACAAATT against GPR176: the median seed-adjusted z-score is 0.0782 (inactive). Then GGCUACAAUUUAAGACGAUTT against TNR, with 0.498 (inactive); and GCCUGUUUCAAGACACUGATT against CRNN, with -0.0758 (inactive); and CAUCAGGAAUUACGGGACATT against GPR123, with 0 (inactive). With CGAUUCCAGCAGUAGCUCATT against AP3B2, the median seed-adjusted z-score is -2.45 (active). For the sequence GGAGUGAUGAUAACGAGGATT against LATS1, the median seed-adjusted z-score was 0 (inactive). With GUCAUUUCUUUACCCAAGATT against NUDT5, the median seed-adjusted z-score is 0.228 (inactive). As for GCAGAUAUCUGAUAGCCCUTT against PPA2, the median seed-adjusted z-score was -0.497 (inactive).

Consider GAUAGUGACAGGUUAAUGATT against TIGD6, for which the median seed-adjusted z-score is -0.443 (inactive).

As for ACAGUGUGGUUCUUCAUUUTT against C1QL3, the median seed-adjusted z-score is -0.276 (inactive). As to CCUUGACUGUGGACAACAATT against PURA, the median seed-adjusted z-score was -0.0185 (inactive). Take GUAAGUCCCUUUAUUCACATT against GFRA4: the median seed-adjusted z-score is -1.59 (active). Under GCCUAGAGGACUACAAGAATT against FZD8 stands -0.177 (inactive); under GUCUUUACUCUUCAACUGATT against THBS4, -0.28 (inactive). Regarding GCACCUACUUCAUCUAUAGTT against EDA, the median seed-adjusted z-score was 0.316 (inactive). In the case of CGAUGGGUCUGUGCACAAATT against TGM2, the median seed-adjusted z-score was 0.413 (inactive).

Take CGUUUCAGUCGUUUCAAAATT against POLR2D: the median seed-adjusted z-score was -3.79 (active). On to GCAAGGGUCUCGGAUUAUATT against TMPRSS12, for which the median seed-adjusted z-score is 0.0961 (inactive). Under CGAUGGAGAUGUUUCGGGATT against KCNA2 stands -1.03 (active); under GGGUCAUCUAUAUCCGCAATT against GPR132, 0 (inactive).

As to CUGUUCCAGUUGUGGCUCUTT against KRTAP5-1, the median seed-adjusted z-score was 0 (inactive). For the sequence CGAUCAAUGUUAGAAGUUATT against ACTR2, the median seed-adjusted z-score was 0.548 (inactive).

With GAACGUAGAAUGAAAGUAATT against PSMC1, the median seed-adjusted z-score is -2.23 (active).

Consider GCUACAUCUUUAUAAGGGATT against IL12RB2, for which the median seed-adjusted z-score was 0.368 (inactive). Then CAAGCAUCUUUGUCAAAGATT against PTH2R, with -0.492 (inactive); and GGUCCGCAAAGGCUUCUGATT against VWA1, with 0.289 (inactive); and GGAGUUACGAUAGCCGGAATT against DIAPH1, with 0.145 (inactive).

Turning to GCAUGCAGCCUUGAAGAUATT against CRYZL1, the median seed-adjusted z-score was 0.0481 (inactive).

For the sequence GAAUAGAUUUCAGUAGUAUTT against DDI2, the median seed-adjusted z-score is 1.27 (active). As for AGAAGACCCGUAGACUGAATT against NEUROG2, the median seed-adjusted z-score is -0.366 (inactive). Take GCUGAGGAGUCAGUGCAUGTT against TNFRSF18: the median seed-adjusted z-score is 0.154 (inactive). Consider GAAGGGUGAUUCUAAUAUUTT against GPR174, for which the median seed-adjusted z-score is -0.324 (inactive).

For GAACUCAUCAAAAUGCACATT against KLF15, the median seed-adjusted z-score was -0.45 (inactive). As to GAGAAGAUCUGGAACUCAUTT against CRAT, the median seed-adjusted z-score is -1.42 (active).

As for AAACUAACAUUCGAUUGAATT against TRIM48, the median seed-adjusted z-score was 0 (inactive).

For CUAUGGACAUGUCAAUUGUTT against CCNA2, the median seed-adjusted z-score was 0.136 (inactive). Turning to GCUUUGUAGAAUUUGCAGATT against TRNAU1AP, the median seed-adjusted z-score was 0.52 (inactive).

On to ACAAGUUCUUGGAGCCUUATT against ATP1B2, for which the median seed-adjusted z-score is -0.185 (inactive).

On to CAGUGGAUAUAUCCAGUCATT against RAB20, for which the median seed-adjusted z-score is -0.334 (inactive). Regarding GGAUGCUGCUGAGAACUAUTT against PIK3R3, the median seed-adjusted z-score was -1.88 (active).

With GACUAAAUCAGUUACCGAATT against MED17, the median seed-adjusted z-score was -2.06 (active).

As to CGUGUGGACUUGACAAGCATT against OBSCN, the median seed-adjusted z-score is -0.798 (inactive). GGACUGGGAUGAUACACCUTT against SBF2: the median seed-adjusted z-score was 0.569 (inactive).

Regarding CAUCAUUACUGUUGAGGGATT against CSRP2BP, the median seed-adjusted z-score is -0.526 (inactive). Consider UCGUGGAGGUGAUCUAUUATT against RAB6C, for which the median seed-adjusted z-score is -1.08 (active).

As to CAGACUACCCUGAUAGUUUTT against FLVCR1, the median seed-adjusted z-score is 0.197 (inactive). Consider GGAGAUCCGUGAUGUAACATT against RUVBL2, for which the median seed-adjusted z-score is -0.0764 (inactive). Take GACAGGUACUUCUAAGUCATT against AHSA1: the median seed-adjusted z-score is 0.489 (inactive). As for CAUCGUCCAUGACAAGUCATT against GTF2IRD1, the median seed-adjusted z-score was -0.282 (inactive). Then CCUGGAAAGUACUCUAGAATT against PGS1, with 1.36 (active). Then GAAACAUCAUUUUUGCGAATT against THBS4, with -0.28 (inactive). With CCAAUUCCAGGUUAACUUUTT against S100A7A, the median seed-adjusted z-score is 0.212 (inactive). As to AGAUGUACCUGUUCGUGUATT against DNASE1L2, the median seed-adjusted z-score is -0.228 (inactive).

With ACCUGACCGUGUCGCUAUATT against DHRSX, the median seed-adjusted z-score was -0.686 (inactive). On to GGAUUCACACGGGAAUUAATT against ZNF649, for which the median seed-adjusted z-score is 0.259 (inactive). On to CAGGUAUAUCAAUUUUUCATT against PRICKLE3, for which the median seed-adjusted z-score was 0.0332 (inactive). On to GGAAGGAGCUGUCACGCAATT against MED26, for which the median seed-adjusted z-score is -1.86 (active). With GAGUUCGUCGAAUCCCAAATT against SETMAR, the median seed-adjusted z-score was 0.191 (inactive). Under CAAAGUAUCUGGAGAACCATT against KIF2C stands 0.0122 (inactive); under GAAGUGUUUGAAUCUCGUATT against AKAP3, 0.0138 (inactive); under CAGCGUGCAUUUUCACUAATT against AKAP11, -0.0405 (inactive).

With CGUCAUGAGCCUCUACGAATT against PTPN5, the median seed-adjusted z-score was 0.22 (inactive). Then CAACCUUUCACUGCAAUGATT against NAT8, with -0.228 (inactive).

The record behind these values is PubChem BioAssay AID1347426 (Functional Genomics Laboratory (NCATS/FGL), 2020).
